Out of some 5,500 compounds screened, about 2,000 (36%) were called active. About 18% were inconclusive and are not listed. Some of the results follow. Values without a mark were called inactive. Rule as the data show it: active = normalized growth mostly below about 0.91 (no sharp cut-off); inconclusive = no clear call, values can overlap the other calls; inactive = mostly above about 0.92.
Assay: chemical genetic growth profiling, strain panel (AID 1159580);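 also: tested at 20 µM; growth read once vehicle control cultures reached saturation at 30 °C; 1 = growth at the plate median or of vehicle wells; lower values mean less growth of the strain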
Details: S. cerevisiae deletion strains, growth OD
[1] = locus YAR019C, strain CDC15, active compounds read low
[2] = locus YBL105C, strain PKC1, active compounds read low
[3] = locus YBR135W, strain CKS1, active compounds read low
[4] = locus YBR136W, strain MEC1, active compounds read low
[5] = locus YBR160W, strain CDC28, active compounds read low
[6] = locus YDL017W, strain CDC7, active compounds read low
[7] = locus YDL028C, strain MPS1, active compounds read low
[8] = locus YDL101C, strain DUN1, active compounds read low
[9] = locus YDL108W, strain KIN28, active compounds read low
[10] = locus YDL132W, strain cdc53, active compounds read low
[11] = locus YDL214C, strain PRR2, active compounds read low
[12] = locus YDR052C, strain DBF4, active compounds read low
[13] = locus YDR054C, strain cdc34, active compounds read low
[14] = locus YDR226W, strain ADK1, active compounds read low
[15] = locus YDR477W, strain SNF1, active compounds read low
[16] = locus YER123W, strain YCK3, active compounds read low
[17] = locus YER133W, strain GLC7, active compounds read low
[18] = locus YFL009W, strain cdc4, active compounds read low
[19] = locus YFL029C, strain CAK1, active compounds read low
[20] = locus YFR003C, strain YPI1, active compounds read low
[21] = locus YFR019W, strain FAB1, active compounds read low
[22] = locus YFR028C, strain CDC14, active compounds read low
[23] = locus YGR040W, strain KSS1, active compounds read low
[24] = locus YGR052W, strain FMP48, active compounds read low
[25] = locus YGR092W, strain DBF2, active compounds read low
[26] = locus YHR030C, strain SLT2, active compounds read low
[27] = locus YHR079C, strain IRE1, active compounds read low
[28] = locus YHR082C, strain KSP1, active compounds read low
[29] = locus YHR205W, strain SCH9, active compounds read low
[30] = locus YIL147C, strain SLN1, active compounds read low
[31] = locus YJL095W, strain BCK1, active compounds read low
[32] = locus YJL128C, strain PBS2, active compounds read low
[33] = locus YJL157C, strain FAR1, active compounds read low
[34] = locus YJR016C, strain ILV3, active compounds read low
[35] = locus YJR066W, strain TOR1 (second series), active compounds read low
[36] = locus YJR066W, strain TOR1, active compounds read low
[37] = locus YKL048C, strain ELM1, active compounds read low
[38] = locus YKL067W, strain YNK1, active compounds read low
[39] = locus YKL101W, strain HSL1, active compounds read low
[40] = locus YKL193C, strain SDS22, active compounds read low
[41] = locus YKL203C, strain TOR2, active compounds read low
[42] = locus YLR113W, strain HOG1, active compounds read low
[43] = locus YLR133W, strain CKI1, active compounds read low
[44] = locus YLR403W, strain SFP1, active compounds read low
[45] = locus YML070W, strain DAK1, active compounds read low
[46] = locus YMR001C, strain CDC5, active compounds read low
[47] = locus YMR205C, strain PFK2 (second series), active compounds read low
[48] = locus YMR277W, strain FCP1, active compounds read low
[49] = locus YNL006W, strain LST8, active compounds read low
[50] = locus YNL020C, strain ARK1, active compounds read low
[51] = locus YNL161W, strain CBK1, active compounds read low
[52] = locus YNL183C, strain NPR1, active compounds read low
[53] = locus YNL207W, strain RIO2, active compounds read low
[54] = locus YNL222W, strain SSU72, active compounds read low
[55] = locus YNL307C, strain MCK1 (second series), active compounds read low
[56] = locus YOL078W, strain AVO1, active compounds read low
[57] = locus YOL136C, strain PFK27, active compounds read low
[58] = locus YOR061W, strain CKA2, active compounds read low
[59] = locus YOR119C, strain RIO1, active compounds read low
[60] = locus YOR231W, strain MKK1, active compounds read low
[61] = locus YOR329C, strain SCD5, active compounds read low
[62] = locus YPL031C, strain PHO85, active compounds read low
[63] = locus YPL153C, strain RAD53, active compounds read low
[64] = locus YPL204W, strain HRR25, active compounds read low
[65] = locus YPL209C, strain IPL1, active compounds read low
[66] = locus YPL256C, strain CLN2, active compounds read low
[67] = locus YPR025C, strain CCL1, active compounds read low
[68] = locus YPR106W, strain ISR1, active compounds read low
[69] = locus YPR111W, strain DBF20, active compounds read low
[70] = strain NNK1, active compounds read low
[71] = strain TSCII, active compounds read low

COc1ccc(-c2csc(-c3cccnc3)n2)cc1
normalized growth [1]: 0.96 | normalized growth [2]: 0.966 | normalized growth [3]: 0.957 | normalized growth [4]: 0.958 | normalized growth [5]: 0.963 | normalized growth [6]: 0.961 | normalized growth [7]: 0.965 | normalized growth [8]: 0.951 | normalized growth [9]: 0.958 | normalized growth [10]: 0.961 | normalized growth [11]: 0.909 | normalized growth [12]: 0.973 | normalized growth [13]: 0.945 | normalized growth [14]: 0.946 | normalized growth [15]: 0.894 | normalized growth [16]: 0.847 | normalized growth [17]: 0.888 | normalized growth [18]: 0.954 | normalized growth [19]: 0.949 | normalized growth [20]: 0.947 | normalized growth [21]: 0.86 | normalized growth [22]: 0.949 | normalized growth [23]: 0.858 | normalized growth [24]: 0.993 | normalized growth [25]: 0.828 | normalized growth [26]: 0.849 (active) | normalized growth [27]: 0.889 | normalized growth [28]: 0.954 | normalized growth [29]: 0.955 | normalized growth [30]: 0.961 | normalized growth [31]: 0.884 | normalized growth [32]: 0.966 | normalized growth [33]: 0.914 | normalized growth [34]: 0.955 | normalized growth [35]: 0.857 | normalized growth [36]: 0.891 | normalized growth [37]: 0.958 | normalized growth [38]: 0.912 | normalized growth [39]: 0.928 | normalized growth [40]: 0.948 | normalized growth [41]: 0.904 | normalized growth [42]: 1.01 | normalized growth [43]: 0.915 | normalized growth [44]: 0.877 | normalized growth [45]: 0.912 | normalized growth [46]: 0.959 | normalized growth [47]: 0.907 | normalized growth [48]: 0.95 | normalized growth [49]: 0.968 | normalized growth [50]: 0.903 | normalized growth [51]: 0.963 | normalized growth [52]: 0.882 | normalized growth [53]: 0.949 | normalized growth [54]: 0.953 | normalized growth [55]: 0.888 | normalized growth [56]: 0.948 | normalized growth [57]: 0.915 | normalized growth [58]: 0.929 | normalized growth [59]: 0.948 | normalized growth [60]: 0.906 | normalized growth [61]: 0.957 | normalized growth [62]: 0.876 | normalized growth [63]: 0.883 | normalized growth [64]: 0.852 | normalized growth [65]: 0.963 | normalized growth [66]: 0.901 | normalized growth [67]: 0.958 | normalized growth [68]: 0.958 | normalized growth [69]: 0.956 | normalized growth [70]: 0.957 | normalized growth [71]: 0.952

Clc1ccccc1-c1csc(-c2cccnc2)n1
normalized growth [1]: 0.893 | normalized growth [2]: 0.934 | normalized growth [3]: 0.924 | normalized growth [4]: 0.929 | normalized growth [5]: 0.923 | normalized growth [6]: 0.928 | normalized growth [7]: 0.923 | normalized growth [8]: 0.913 (active) | normalized growth [9]: 0.924 | normalized growth [10]: 0.932 | normalized growth [11]: 0.822 | normalized growth [12]: 0.917 | normalized growth [13]: 0.848 (active) | normalized growth [14]: 0.931 | normalized growth [15]: 0.649 (active) | normalized growth [16]: 0.673 | normalized growth [17]: 0.565 (active) | normalized growth [18]: 0.932 | normalized growth [19]: 0.889 | normalized growth [20]: 0.93 | normalized growth [21]: 0.783 | normalized growth [22]: 0.939 | normalized growth [23]: 0.647 (active) | normalized growth [24]: 0.769 | normalized growth [25]: 0.541 | normalized growth [26]: 0.591 (active) | normalized growth [27]: 0.636 | normalized growth [28]: 0.894 | normalized growth [29]: 0.758 | normalized growth [30]: 0.922 | normalized growth [31]: 0.247 (active) | normalized growth [32]: 0.926 | normalized growth [33]: 0.773 | normalized growth [34]: 0.902 | normalized growth [35]: 0.686 | normalized growth [36]: 0.67 | normalized growth [37]: 0.968 | normalized growth [38]: 0.866 | normalized growth [39]: 0.9 | normalized growth [40]: 0.88 (active) | normalized growth [41]: 0.572 (active) | normalized growth [42]: 0.694 (active) | normalized growth [43]: 0.842 | normalized growth [44]: 0.662 | normalized growth [45]: 0.787 | normalized growth [46]: 0.913 | normalized growth [47]: 0.864 | normalized growth [48]: 0.869 (active) | normalized growth [49]: 0.913 | normalized growth [50]: 0.838 | normalized growth [51]: 0.919 | normalized growth [52]: 0.829 | normalized growth [53]: 0.86 (active) | normalized growth [54]: 0.916 | normalized growth [55]: 0.82 | normalized growth [56]: 0.89 | normalized growth [57]: 0.819 | normalized growth [58]: 0.896 | normalized growth [59]: 0.609 (active) | normalized growth [60]: 0.756 | normalized growth [61]: 0.902 (active) | normalized growth [62]: 0.566 (active) | normalized growth [63]: 0.563 (active) | normalized growth [64]: 0.553 (active) | normalized growth [65]: 0.909 | normalized growth [66]: 0.774 (active) | normalized growth [67]: 0.915 | normalized growth [68]: 0.932 | normalized growth [69]: 0.938 | normalized growth [70]: 0.932 | normalized growth [71]: 0.874 (active)
